According to PMC5540273 (PLoS ONE, 2017):

How the values were obtained:
Details in all cases: concentration: 1 μM, replicates: in singlicate; n = 1
YANK1 = test system: T1, YANK1
T1 construct: gene STK32A

YANK2 = test system: T2, YANK2
T2 construct: gene STK32B

YANK3 = test system: T3, YANK3
T3 construct: gene STK32C

YES = test system: T4, YES
T4 construct: gene YES1

YSK1 = test system: T5, YSK1
T5 construct: gene STK25

YSK4 = test system: T6, YSK4
T6 construct: gene MAP3K19

ZAK = test system: ZAK
ZAP70 = test system: ZAP70
p38-alpha = test system: T7, p38-alpha
T7 construct: gene MAPK14

p38-beta = test system: T8, p38-beta
T8 construct: gene MAPK11

p38-delta = test system: p38-delta
p38-gamma = test system: T9, p38-gamma
T9 construct: gene MAPK12
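Also: KINOMEscan kinase panel screen.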

SMILES | %Inh (YANK1) [%] | %Inh (YANK2) [%] | %Inh (YANK3) [%] | %Inh (YES) [%] | %Inh (YSK1) [%] | %Inh (YSK4) [%] | %Inh (ZAK) [%] | %Inh (ZAP70) [%] | %Inh (p38-alpha) [%] | %Inh (p38-beta) [%] | %Inh (p38-delta) [%] | %Inh (p38-gamma) [%]
CCS(=O)c1ccc(-c2coc3ccc(-c4nnc(C)o4)cc23)cc1 (stereo not drawn) | 5 | 11 | 0 | 0 | 0 | 15 | 8 | 0 | 0 | 5 | 11 | 0
COc1cccc(C2=C(N(C)c3ccccc3)C(=O)NC2=O)c1 [SB-334865] | 0 | 0 | 2 | 21 | 8 | 37 | 20 | 0 | 14 | 0 | 42 | 0
Cc1nc(N(C)[C@H]2CN(C(=O)CC#N)CC[C@H]2C)c2cc[nH]c2n1 | 0 | 0 | 6 | 18 | 0 | 0 | 0 | 0 | 0 | 1 | 0 | 11
COc1ccc(-c2cc3c(C)nc(N)nc3n([C@H]3CC[C@H](O)CC3)c2=O)cn1 | 0 | 0 | 0 | 0 | 0 | 0 | 0 | 0 | 0 | 0 | 0 | 100
CCc1nc(-c2cccc(C)c2)c(-c2ccncc2)s1 | 36 | 16 | 0 | 7 | 0 | 8 | 0 | 0 | 72 | 52 | 0 | 10
Cl.c1ccc(Cn2cnc3cc(Nc4ncnc5ccccc45)ccc32)cc1 [GW272142] | 0 | 0 | 18 | 7 | 0 | 29 | 0 | 21 | 0 | 0 | 39 | 0
Cc1nn2c(=O)cc(N3CCOCC3)nc2n1Cc1cccc(Cl)c1Cl [GSK2342769] | 0 | 0 | 22 | 13 | 0 | 32 | 9 | 0 | 0 | 0 | 17 | 0
COC(=O)c1c(-c2ccccc2)c2cc(Br)ccc2c(=O)n1Cc1ccc(NC(=O)CCC(=O)O)cc1 | 0 | 21 | 0 | 0 | 0 | 12 | 36 | 0 | 5 | 5 | 28 | 21
COc1ccc(-c2coc3ccc(-c4nnc(SCc5cccc(C#N)c5)o4)cc23)cc1 | 21 | 12 | 11 | 0 | 0 | 0 | 23 | 0 | 5 | 11 | 16 | 7
CC(C)(C)c1ccc(C(=O)Nc2cn3cc(-c4ccccc4)ccc3n2)cc1 | 0 | 0 | 0 | 2 | 0 | 21 | 14 | 0 | 0 | 11 | 34 | 8
Cc1ccccc1COc1cc(-n2cnc3cc(Cl)ccc32)sc1C(N)=O [GW813349] | 14 | 2 | 35 | 0 | 0 | 10 | 0 | 19 | 0 | 5 | 0 | 20
Nc1nc(N)c2nc(-c3ccccc3)[nH]c2n1 [SKF-12778] | 0 | 1 | 13 | 11 | 0 | 68 | 22 | 14 | 0 | 7 | 19 | 0
